Screens: PubChem BioAssay, National Center for Advancing Translational Sciences (NCATS)
Shown are actives, neighbours in structure and some others; about 19% of the full set was active somewhere.
HT1080NT lethal – kills 2HG-producing HT-1080-NT fibrosarcoma cells; HT-1080-NT fibrosarcoma viability, CellTiter-Glo ATP luminescence, 48 h; Potency, µM (highest dose often 46.1 µM), without a hit: top-dose activity, negative = less viability, most hits filed as cytotoxic; actives 1.6% (n = 360,000); AID 686970;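 further: NT is the 2HG producing partner of a matched IDH1 knockdown line; potency means the concentration at half of the fitted maximal effect; 0% = DMSO-treated cells and -100% = media-only wells without cells; nearly all actives have a fitted effect of over 55% in size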
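Luminescent CellTiter-Glo readout after 48 hours of compound exposure at 37 degrees C defined viability of HT-1080-NT cells. Activity was normalized to DMSO wells and cell-free media wells; concentration-response curves were fitted and assigned curve classes.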
IL-1B inflam inh – inhibitors of inflammasome signaling (IL-1 beta secretion); THP-1 LPS/ATP IL-1B secretion, AlphaLISA, 16 h; hits give low values; activity change, % at 57.5 µM; actives 4.7% (n = 360,000); AID 743279; in the data active means activity change below about -50%; inconclusive means mostly about -30% to -49%
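THP-1 cells pretreated 1 hr with compounds (up to 57.5 uM final), then stimulated with LPS (250 ng/mL final) plus ATP (1.25 mM final); secreted IL-1B measured by AlphaLISA after 16 hr, decreased signal indicating inhibition.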
HT1080 IDH1KD tx – HT-1080 IDH1 knockdown cell toxicity (counter line) | actives 2% (n = 360,000) | Potency, µM (top dose mostly 46.1 µM), for the others: at the top dose activity, negative = toxicity, usual class: cytotoxic | AID 686971 | HT-1080 IDH1 knockdown viability, ATP luminescence, 48 h;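 further: potency means the concentration at half of the fitted maximal effect; 0% = DMSO wells and -100% = cell-free medium wells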
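After a 2 h attachment period, IDH1KD HT-1080 cells took pin-transferred compound for 48 h at 37 °C; ATP-based luminescence after 10 min room-temperature reagent incubation reported viability.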
TDP1 cell noCPT – qHTS for Inhibitors of human tyrosyl-DNA phosphodiesterase 1 (TDP1): qHTS in cells in absence of CPT. actives 15% (n = 420,000). Potency, µM (titrated, usually from 46.2 µM), for inactives: at the highest dose activity change, negative = growth inhibition, hits mostly inhibitors. DT40 Tdp1-/- hTDP1 cells, no CPT, ATP luminescence, 48 h. AID 686978, 2013; further: potency means the concentration at half of the fitted maximal effect; nearly all actives have a fitted effect of over 55% in size
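DT40 Tdp1-/-;hTDP1 cells, no CPT (DMSO vehicle only), 400 cells/well; compounds pin-transferred; ≥48 hr, 37 °C; CellTiter-Glo 30 min RT dark, luminescence read.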
DT40 TDP1 CPT – DT40-hTDP1 cell growth loss with CPT. AID 686979. actives 12% (n = 420,000). Potency, µM (series often up to 46.2 µM), inactives show top-dose activity change, negative = growth inhibition, most hits filed as inhibitors. chicken DT40 Tdp1-/-;hTDP1 cells + 20 nM CPT, ATP luminescence, 48 h; further: potency means the concentration at half of the fitted maximal effect; nearly all actives have a fitted effect of over 55% in size
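Chicken DT40 Tdp1-/- cells stably complemented with human TDP1 were seeded at 400 cells/well in medium containing 20 nM camptothecin, exposed to pin-transferred compounds, and grown at 37 °C for at least 48 hr. Viability was read as ATP luminescence.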
Numbers without * were called inactive; u = inconclusive; x = no result given. Unless noted, the call rests on the fitted dose curve; in most records, active means well fitted curve in the direction sought with a large enough effect; inconclusive means small, poorly fitted or top-dose-only effect, or another doubt; inactive means no such curve, though single readings can be large; an effect the other way counts as inactive or inconclusive. Unless noted, on the % scale 0 is the no-effect control and ±100 the full control effect.

SMILES | HT1080NT lethal | IL-1B inflam inh | HT1080 IDH1KD tx | TDP1 cell noCPT | DT40 TDP1 CPT
CCOc1ccc(S(=O)(=O)Nc2cc(Cl)ccc2OC)c2cccnc12 | x | x | x | 14.6µM* | 14.6µM*
CCOc1ccc(OCc2ccc(C(=O)NN=Cc3ccc[nH]3)cc2)cc1 | 0.651µM* | u | u | -11.4% | -11.2%
O=C(Nc1ccc(N2CCOCC2)cc1)c1cccc(S(=O)(=O)N2CCCCC2)c1 | u | -13.2 | -3.0% | 14.6µM* | 14.6µM*
Cc1cccc2sc(N(CCCN(C)C)C(=O)CN3C(=O)c4ccccc4C3=O)nc12 | 8.5% | -8.4 | 8.4% | u | u
COc1ccc(-n2nnnc2/C=C\Nc2ccccc2C(=O)c2ccccc2)cc1 | 5.8µM* | 47.0 | 5.17µM* | 5.8µM* | 7.31µM*
COc1ccc2cc3cc(C(=O)NCc4ccc(C)cc4)oc3nc2c1 | x | x | x | -16.3% | -3.7%
CC(=O)N1N=C(c2ccc(C)cc2)CC1c1cn(-c2ccccc2)nc1-c1cccs1 (stereo not drawn) | x | x | x | u | 16.4µM*
O=C(c1ccccc1-c1ncc[nH]1)N1CCc2c([nH]c3ccccc23)C1c1ccccn1 (stereo not drawn) | -8.9% | 7.5 | -4.4% | u | u
COc1ccc2[nH]cc(CCNc3ncncc3-c3ccccc3CN(C)C)c2c1 | x | x | x | -19.3% | -17.9%
CCCN(C(=O)Cc1c(C(=O)O)n(C)c2ccccc12)c1cccc(C)c1 | -6.9% | 23.5 | 0.0% | 8.3% | 0.6%
Clc1ccc2oc3c(Cl)ncnc3c2c1 | -15.3% | -100.6* | 5.5% | 6.51µM* | 18.4µM*
COc1ccccc1Cn1c(CNS(=O)(=O)c2cccc([N+](=O)[O-])c2)nc2cccnc21 | x | x | x | 16.4µM* | 20.6µM*
CCCCCCCC(=O)Nc1cc(C(=O)NCCC)ccc1N1CCC2(CC1)CC(c1ccccc1)=NO2 | 2.3% | 8.3 | 6.4% | 11.6µM* | u
CCOC(=O)N1CCN(C(=O)/C=C/c2cccc([N+](=O)[O-])c2)CC1 | 0.1% | 48.1 | 0.0% | -23.3% | u
COc1cccc(NC(=O)N(CCC(C)C)C2CCN(C(C)C)CC2)c1 | x | x | x | u | -5.5%
Cc1ccc(NC(=O)C2COc3ccccc3O2)cc1 (stereo not drawn) | -0.3% | -10.4 | 3.8% | -21.2% | -7.5%
Cc1nc2c3cc(Cl)ccc3n(CCN3CCCCC3)c2s1 | u | -12.0 | u | 23.1µM* | 20.6µM*
CCN1CCN(C(=O)c2ccc3c(c2)N(Cc2ccccc2)C(=O)c2ccccc2S3(=O)=O)CC1 | 17.7% | 38.5 | 6.6% | -23.6% | -7.9%
O=C(Nc1cccc(Cl)c1)OCc1cnc(Cl)s1 | -10.7% | -7.3 | -5.9% | -18.3% | u
O=C(Nc1ccc(S(=O)(=O)N2CCOCC2)cc1)c1ccc(S(=O)(=O)N2CCOCC2)cc1 | 16.9% | 22.5 | 2.8% | -4.4% | -5.1%
C=C(NC(=O)C(=C)NC(=O)c1csc(C2=N[C@@H]3c4csc(n4)[C@H]4NC(=O)c5csc(n5)[C@H]([C@](C)(O)[C@@H](C)O)NC(=O)[C@H]5CSC(=N5)C(=CC)NC(=O)C([C@@H](C)O)NC(=O)c5csc(n5)[C@]3(CC2)NC(=O)[C@H](C)NC(=O)C(=C)NC(=O)[C@H](C)NC(=O)C([C@@H](C)CC)NC2C=Cc3c([C@H](C)O)cc(nc3C2O)C(=O)O[C@@H]4C)n1)C(N)=O (stereo partly drawn) | x | x | x | 5.08µM* | 7.18µM*
COc1ccc2[nH]c(=O)c(CN(Cc3nnnn3Cc3ccc(F)cc3)CC3CCCO3)cc2c1 (stereo not drawn) | -3.7% | -5.4 | -0.1% | u | u
Cn1c(=O)c2c(nc(NCCO)n2CCc2ccccc2)n(C)c1=O | -27.0% | -5.2 | 3.9% | 11.6µM* | 16.4µM*
CC(C)CCOC(=O)C1C(c2ccccc2)C(C(=O)O)C1c1ccccc1 (stereo not drawn) | 7.31µM* | 7.5 | 3.66µM* | 0.6% | 1.4%
CC1(C)OC(=O)C2=C(CC(CCc3ccccc3)OC2c2ccccc2)O1 (stereo not drawn) | -2.9% | 26.1 | 1.7% | 20.6µM* | 13µM*
SMILES | HT1080NT lethal | IL-1B inflam inh | HT1080 IDH1KD tx | TDP1 cell noCPT | DT40 TDP1 CPT
CC1(Cc2ccccc2OC(F)(F)F)C(=O)Nc2ccc(-c3ccsc3)cc21 (stereo not drawn) | u | -17.0 | -8.0% | 18.4µM* | u
COCCc1ncc(CN2CCCC(C(=O)Nc3cccc(-c4cccc(C)c4)c3)C2)cn1 (stereo not drawn) | u | u | u | 23.1µM* | u
O=C1C(=Cc2ccccc2[N+](=O)[O-])Cc2ccccc21 | u | -103.4* | u | 3.26µM* | 2.59µM*
C=CCNC(=O)c1ccc(-n2cccc2)cc1 | 16.0% | -6.4 | 19.6% | u | u
CN(C1=NC(=O)C(CC(=O)Nc2ccc(Br)cc2)S1)c1ccc(O)cc1 (stereo not drawn) | u | 0.0 | 7.94µM* | u | u
Cc1cccc(C(P(=O)(c2ccccc2)c2ccccc2)P(=O)(c2ccccc2)c2ccccc2)n1 | -0.7% | -9.7 | 8.8% | 16.4µM* | u
O=C1C(Cc2ccc(Br)cc2)SC(=Nc2ccccc2)N1c1ccccc1 (stereo not drawn) | -0.5% | 0.0 | -23.0% | -28.8% | -6.0%
COc1ccccc1C(CNC(=O)c1ccc(C)c(S(=O)(=O)N2CCCCC2)c1)N1CCCC1 (stereo not drawn) | -3.4% | -13.1 | 8.8% | -21.5% | -15.1%
CC1=NNC(=O)C1CCC(=O)N/N=C/c1ccco1 (stereo not drawn) | 12.3% | -19.0 | 16.9% | -4.7% | -17.6%
Cc1ccc(S(=O)(=O)CCC(=O)NCCN2C(=O)S/C(=C/c3ccc(F)cc3)C2=O)cc1 | -12.1% | -62.4* | -1.5% | 18.4µM* | 23.1µM*
CC(=O)N1CCc2cc(Br)cc(S(=O)(=O)NCCCN(C)Cc3ccccc3)c21 | -20.7% | -12.3 | -6.4% | u | -0.4%
CCN(CC(=O)Nc1c(F)cccc1F)C(=O)C1CCN(C(=O)Nc2ccccc2)CC1 | 0.4% | 7.9 | -4.4% | 4.7% | 1.5%
Cc1nn(-c2ccccc2)c(N2CCCC2)c1/C=N/NC(=O)c1cccc(S(=O)(=O)Nc2ccc(Cl)cc2)c1 | -2.1% | -29.8 | -12.0% | u | u
Cc1ccc(NC(=O)c2ncn(CCCN3CCN(Cc4cccc5ccccc45)CC3)n2)cc1C | u | -51.9* | u | 13µM* | 20.6µM*
O=C1c2ccc(-c3ccc4c(c3)C(=O)N(CCO)C4=O)cc2C(=O)N1CCO | 0.0% | 0.0 | 7.2% | 6.0% | 5.5%
Cc1ccc(N=C(N)N=C(N)N)c(C)c1 | -0.5% | -17.0 | 3.5% | u | u
O=C(Nc1ccc2nc(-c3ccco3)c(-c3ccco3)nc2c1)N1CCN(c2ccccn2)CC1 | 1.4% | -57.1* | -18.9% | 11.6µM* | 13µM*
CC1(C)CC(NC(=O)C2CCN(S(=O)(=O)c3ccccc3C(F)(F)F)CC2)CC(C)(C)N1 | -5.2% | 4.4 | -2.6% | -10.9% | -0.3%
CCOCc1cn(CC(=O)c2ccc([N+](=O)[O-])cc2)c(C)nc1=N | -5.6% | 21.4 | u | u | 23.1µM*
